The nature of assay [1]: qHTS profiling of the MIPE4 collection as inhibitors of Plasmodium falciparum (3D7) proliferation (AID 743344).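 Note: scaled between DMSO vehicle wells and 0.29 µM artemisinin as full inhibition.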 The settings on record: P. falciparum 3D7 in erythrocytes, SYBR Green DNA fluorescence, 72 h; at 28.5 µM unless noted. The essentials: (§1)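 Parasite DNA was quantified by SYBR Green I fluorescence (ex 485, em 535 nm) after overnight lysis in saponin/Triton buffer at room temperature. Cultures at 0.3% parasitemia and 2.5% hematocrit were first exposed to compound for 72 h at 37 C; signals were normalised to artemisinin (0.29 uM) and vehicle wells.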
(In general: Quantitative high-throughput screening tests each substance at several concentrations.)

Assay [2] in a line: qHTS profiling of the MIPE4 collection as inhibitors of Plasmodium falciparum (DD2) proliferation (AID 743345). The settings on record: P. falciparum Dd2 in erythrocytes, SYBR Green DNA, 72 h; at 28.5 µM unless noted. The essentials:
as §1

A short description of assay [3]: qHTS profiling of the MIPE4 collection as inhibitors of Plasmodium falciparum (DD2) proliferation (Rep 2) (AID 743346). The settings on record: P. falciparum Dd2 in erythrocytes, SYBR Green DNA, 72 h; at 28.5 µM unless noted. The essentials:
as §1

Assay [4] is described as follows: qHTS profiling of the MIPE4 collection as inhibitors of Plasmodium falciparum (HB3) proliferation (AID 743347).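 Note: plate controls were DMSO vehicle wells for no effect and artemisinin wells for full effect.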 The settings on record: P. falciparum HB3 in erythrocytes, SYBR Green DNA, 72 h; at 28.5 µM unless noted. In short, it runs like this:
as §1

As to `CCCCCCCCc1ccc(CCC(N)(CO)CO)cc1`, the parasite growth, % of DMSO control in assay [1] stood at 9.21%. In assay [2], this compound yielded a parasite growth remaining, % of DMSO control (lower = more inhibition) of 14.6%. Further, in assay [3], the parasite growth, % of control (lower = inhibition) was 24.2%. For the same compound, the growth, % of control in assay [4] was 4.09%.
Regarding `O=c1c(O)c(-c2ccc(O)c(O)c2)oc2cc(O)ccc12`, the parasite growth, % of DMSO control in assay [1] is 5.73%. In addition, in assay [2], the parasite growth remaining, % of DMSO control (lower = more inhibition) was determined as 8.33%. Besides, the parasite growth, % of control (lower = inhibition) in assay [3] amounted to 14.7%. This compound gave a growth, % of control in assay [4] of 8.07%.
In turn, `CC[C@H]1OC(=O)[C@H](C)[C@@H](O[C@H]2C[C@@](C)(OC)[C@@H](O)[C@H](C)O2)[C@H](C)[C@@H](O[C@@H]2O[C@H](C)C[C@H](N(C)C)[C@@H]2O)[C@](C)(OC)C[C@@H](C)C(=O)[C@H](C)[C@@H](O)[C@]1(C)O` had a parasite growth, % of DMSO control in assay [1] of 46.8%. Besides, the parasite growth remaining, % of DMSO control (lower = more inhibition) in assay [2] is 44.2%. The growth, % of control in assay [4] was 51.5%.
In assay [1], `Cc1cncc2cccc(S(=O)(=O)N3CCCN(C(=O)CN)C[C@@H]3C)c12` registered a parasite growth, % of DMSO control of 85.8%. Moreover, the parasite growth remaining, % of DMSO control (lower = more inhibition) in assay [2] came to 89.9%. Further, the parasite growth, % of control (lower = inhibition) in assay [3] stood at 51%. Besides, the growth, % of control in assay [4] stood at 101%.
`CCNC(=O)Nc1ccc(-c2nc3c(c(N4CCOC[C@H]4C)n2)CCN(C2COC2)C3)cc1` yielded a parasite growth, % of DMSO control in assay [1] of 24.6%. The parasite growth, % of control (lower = inhibition) in assay [3] came out at 49%. The compound further registered a growth, % of control in assay [4] of 71.6%.
On the same counts, the results for `Cc1ccc(O)c(C(CCN(C(C)C)C(C)C)c2ccccc2)c1` (configuration not stated) are 11.8%, 10.4% and 19.1%.
The compound `CC(C)(C)c1nc2c3cc[nH]c(=O)c3c3cc(F)ccc3c2[nH]1` registered a parasite growth remaining, % of DMSO control (lower = more inhibition) in assay [2] of 94.4%.
Turning to `N#Cc1c(NC(=O)c2cccc3ccccc23)sc2c1CCCC2`, the parasite growth, % of DMSO control in assay [1] turned out to be 69.2%. In assay [3], the parasite growth, % of control (lower = inhibition) was found to be 90%. In assay [4], the growth, % of control turned out to be 69.7%.
In the same order, the values of `COC(=O)[C@@H]1CC2=CC(=O)CC[C@]2(C)[C@@]23O[C@@H]2C[C@@]2(C)[C@H](CC[C@@]24CCC(=O)O4)[C@@H]13` are 74.7%, 61.4% and 49.1%.
In the case of `NS(=O)(=O)OC[C@@H]1C[C@@H](n2ccc3c(N[C@H]4CCc5ccccc54)ncnc32)C[C@H]1O`, the parasite growth, % of DMSO control in assay [1] is 23.8%. Moreover, the parasite growth, % of control (lower = inhibition) in assay [3] was determined as 46.9%. Also, the growth, % of control in assay [4] came out at 51%.
`O=C(C=CC=Cc1ccc2c(c1)OCO2)N1CCCCC1` displayed a parasite growth, % of DMSO control in assay [1] of 87.5%. Besides, the parasite growth, % of control (lower = inhibition) in assay [3] is 123%. In assay [4], the growth, % of control was found to be 95%.
With `CC(C=CC(=O)NO)=C[C@@H](C)C(=O)c1ccc(N(C)C)cc1`, in assay [1], the parasite growth, % of DMSO control was determined as 5.14%. The parasite growth, % of control (lower = inhibition) in assay [3] was 9.43%. In assay [4], this compound came in with a growth, % of control of 3.58%.
On the same counts, the results for `Cn1cc(-c2ccc3ncc(Cc4ccc5ncccc5c4)n3n2)cn1` are 26.2%, 33.6% and 13.9%.
In the same order, the values of `CCc1c(O)cc(O)c(C(=O)c2ccc(OCCN3CCOCC3)c(OC)c2)c1CC(=O)N(CCOC)CCOC` are 4.87%, 11.6% and 7.26%.
On to `C[C@H](NCc1ccc(OCc2cccc(F)c2)cc1)C(N)=O`, for which the parasite growth, % of DMSO control in assay [1] was found to be 8.15%. Moreover, in assay [3], the parasite growth, % of control (lower = inhibition) came out at 12.8%. For the same compound, the growth, % of control in assay [4] was 3.17%.
On the same counts, the results for `CC(=O)N[C@@H]1[C@H](O[C@@H]2c3ccc(c(Cl)c3)Oc3cc4cc(c3O[C@H]3O[C@H](CO)[C@@H](O)[C@H](O)[C@H]3NC(=O)CCCCCCCC(C)C)Oc3ccc(cc3Cl)C[C@H]3NC(=O)[C@H](N)c5ccc(O)c(c5)Oc5cc(O)cc(c5)[C@H](NC3=O)C(=O)N[C@H]4C(=O)N[C@H]3C(=O)N[C@@H]2C(=O)N[C@@H](C(=O)O)c2cc(O)cc(O[C@H]4O[C@H](CO)[C@@H](O)[C@H](O)[C@H]4O)c2-c2cc3ccc2O)O[C@H](CO)[C@@H](O)[C@@H]1O` are 395%, 159% and 675%.
In the same order, the values of `C[C@]12CCC(=O)C=C1[C@@H]1CC1[C@H]1[C@H]3[C@@H]4C[C@H]4[C@@]4(CCC(=O)O4)[C@@]3(C)CC[C@H]12` (some centres not stated) are 65.8%, 41.4% and 71.4%.
Compound `CCCCCN=C(N)NN=Cc1c[nH]c2ccc(OC)cc12` yielded a parasite growth, % of DMSO control in assay [1] of 7.63%. The parasite growth, % of control (lower = inhibition) in assay [3] is 22.5%. Further, the growth, % of control in assay [4] amounted to 6.26%.
`C[C@H](NC(=O)C(C#N)=Cc1cccc(Br)n1)c1ccccc1`: the parasite growth, % of DMSO control in assay [1] is 59.1%. The parasite growth, % of control (lower = inhibition) in assay [3] was 33.4%.
Take `COc1cccc2c1C(=O)c1c(O)c3c(c(O)c1C2=O)C[C@@](O)(C(=O)CO)C[C@@H]3O[C@H]1C[C@H](N)[C@H](OC2CCCCO2)[C@H](C)O1` (some centres not stated): the parasite growth, % of DMSO control in assay [1] turned out to be 5.43%. The parasite growth, % of control (lower = inhibition) in assay [3] stood at 7.8%. The compound further displayed a growth, % of control in assay [4] of 3.44%.
In turn, `OC[C@H]1OC(O)C[C@@H](O)[C@H]1O` (some centres not stated) returned a parasite growth, % of DMSO control in assay [1] of 96.9%. The same compound showed a growth, % of control in assay [4] of 86.6%.
`COc1cc([C@@H]2c3cc4c(cc3[C@@H](O[C@@H]3O[C@@H]5CO[C@@H](c6cccs6)O[C@@H]5[C@H](O)[C@@H]3O)[C@H]3COC(=O)[C@H]23)OCO4)cc(OC)c1O` had a parasite growth, % of DMSO control in assay [1] of 5.39%. The parasite growth, % of control (lower = inhibition) in assay [3] stood at 9.32%. In addition, the growth, % of control in assay [4] came to 5.8%.
For the compound `C=C(C)[C@@H]1CC[C@]2(C(=O)O)CC[C@]3(C)[C@H](CC[C@@H]4[C@@]5(C)CC[C@H](O)C(C)(C)[C@@H]5CC[C@]43C)[C@@H]12`, in assay [2], the parasite growth remaining, % of DMSO control (lower = more inhibition) turned out to be 20.6%.
In turn, `NC(=O)Nc1cc(-c2ccc(CN3CCOCC3)cc2)sc1C(N)=O` registered a parasite growth, % of DMSO control in assay [1] of 27.3%. Besides, in assay [3], the parasite growth, % of control (lower = inhibition) is 33%. The compound also registered a growth, % of control in assay [4] of 33.4%.
On the same counts, the results for `CCCNC(=O)[C@H]1O[C@H]1C(=O)N[C@H](C(=O)N1CCC[C@@H]1C(=O)OC)C(C)CC` (some centres not stated) are 88%, 52.3% and 102%.
In assay [1], `CC(C)Oc1ccc(C(=O)N[C@H](CNC(=O)CN(C)C)Cc2ccc(-c3cn4cccc([C@H](C)O)c4n3)cc2)cc1Cl` returned a parasite growth, % of DMSO control of 5.62%. This compound came in with a growth, % of control in assay [4] of 5.09%.
Consider `CC(=O)NCC(=O)N1[C@H]2CC[C@H]1c1cc(Nc3ncc(C(F)(F)F)c(NC4CCC4)n3)ccc12`, for which, in assay [1], the parasite growth, % of DMSO control turned out to be 8.18%. Moreover, in assay [3], the parasite growth, % of control (lower = inhibition) amounted to 12.7%. This compound yielded a growth, % of control in assay [4] of 6.85%.
In the same order, the values of `C=CC(=O)Nc1ccc2ncnc(Nc3ccc(OCc4cccc(F)c4)c(Cl)c3)c2c1` are 6.97%, 16.4% and 5.29%.
With `C[C@H]1[C@@H](OC(=O)CCC(=O)O)O[C@@H]2O[C@@]3(C)CC[C@@H]4[C@H](C)CC[C@@H]1[C@@]24OO3`, the parasite growth, % of DMSO control in assay [1] is 21.4%. In addition, in assay [3], the parasite growth, % of control (lower = inhibition) came out at 10.6%. In assay [4], this compound gave a growth, % of control of 8.92%.
In the same order, the values of `COC[C@H](NC(=O)c1cnc(C)s1)C(=O)N[C@@H](COC)C(=O)N[C@@H](Cc1ccccc1)C(=O)[C@@]1(C)CO1` are 5.4%, 12.2% and 5.53%.
`O=C(C=CC#Cc1cccc(NS(=O)(=O)c2ccccc2)c1)NO` displayed a parasite growth, % of DMSO control in assay [1] of 5.45%. The parasite growth, % of control (lower = inhibition) in assay [3] was 8.22%.
In the same order, the values of `CC(C)n1cnc2c(NCCc3ccc(O)cc3)nc(-c3csc4ccccc34)nc21` are 5.76% and 13.2%.
`CN1C(C(=O)Nc2ccccn2)=C(O)c2sc(Cl)cc2S1(=O)=O`: in assay [1], the parasite growth, % of DMSO control was found to be 64.4%. In assay [4], this compound showed a growth, % of control of 69.3%.

For the origin of these results see PubChem BioAssay (NCATS).
